According to the supplement of paper PMC12350171:
Where a name gives a salt, the structure may show the parent alone.

What was measured:
Settings in all cases: 20 µM
[1] = test system: Salmonella enterica typhimurium; test: growth AUC normalised to DMSO control (fraction of control); higher = less growth inhibition, active = hit call of the paper
How it was run: (§1)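 Pathogens were passaged twice under anaerobic conditions, then inoculated into pre-reduced mGAM plates at a starting OD578 of 0.01, with compound at 20 μM and 1% DMSO, and sealed with breathable membranes. For Haemophilus parainfluenzae, the medium was supplemented with hemin and NAD. OD578 was read every hour for 24 h in three biological replicates. Growth-curve AUC was calculated by the trapezoidal rule up to the exponential-to-stationary transition and normalised to DMSO controls on the same plate.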

Shigella flexneri = test: as above
How it was run: as §1

Vibrio cholerae = test: as above
How it was run: as §1

[2] = test system: Yersinia pseudotuberculosis; test: as above
How it was run: as §1

P. vulgatus RND KO = test: growth AUC normalised to DMSO control (median) (fraction of control); higher = less growth inhibition, active = hit call of the paper
How it was run: (§2)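 After two overnight anaerobic passages, strains were inoculated at OD578 0.01 into mGAM in 96-well plates containing approved-drug library compounds at 20 μM and 1% DMSO. Growth was followed by reading OD578 hourly for 24 h within an anaerobic incubator. Area under the curve, taken by the trapezoidal rule up to the start of stationary phase, was normalised to same-plate vehicle wells, and the median of three biological replicates is listed.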

P. vulgatus WT = test: as above
How it was run: as §2

[3] = test system: S. enterica typhimurium WT; test: as above
How it was run: as §2

[4] = test system: S. enterica typhimurium tolC KO; test: as above
How it was run: as §2

Measured: growth AUC normalised to DMSO control
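For growth AUC normalised to DMSO control (median) in this document: active when median AUC fell below 0.1.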

CC(N/C(=N\C#N)Nc1ccncc1)C(C)(C)C (stereo not given) [Pinacidil monohydrate]
inactive: [1] 0.991 | Shigella flexneri 1 | Vibrio cholerae 0.998 | [2] 0.982 | P. vulgatus RND KO 1.07 | P. vulgatus WT 1.06 | [3] 1.01 | [4] 0.976

CCC(NC(C)C)C(O)c1ccc(O)c(O)c1 (stereo not given) [Isoetharine mesylate salt]
inactive: [1] 0.999 | Shigella flexneri 1 | Vibrio cholerae 0.995 | [2] 1 | P. vulgatus RND KO 0.994 | P. vulgatus WT 1.01 | [3] 0.999 | [4] 0.994

CC(COc1ccccc1)N(CCCl)Cc1ccccc1 (stereo not given) [Phenoxybenzamine hydrochloride]
inactive: [1] 1.01 | Shigella flexneri 1.01 | Vibrio cholerae 1.01 | [2] 1.03 | P. vulgatus RND KO 1.02 | P. vulgatus WT 1.03 | [3] 1 | [4] 0.99

COc1ccccc1N1CCN(CCCNc2cc(=O)n(C)c(=O)n2C)CC1 [Urapidil hydrochloride]
inactive: [1] 1.01 | Shigella flexneri 0.992 | Vibrio cholerae 0.984 | [2] 1 | P. vulgatus RND KO 0.976 | P. vulgatus WT 0.976 | [3] 1 | [4] 0.992

CCCc1cc(C(N)=S)ccn1 [Prothionamide]
inactive: [1] 1 | Shigella flexneri 1 | Vibrio cholerae 1.01 | [2] 1 | P. vulgatus RND KO 0.988 | P. vulgatus WT 0.997 | [3] 0.987 | [4] 0.981

CN(CCOc1ccc(CC2SC(=O)NC2=O)cc1)c1ccccn1 (stereo not given) [Rosiglitazone hydrochloride]
inactive: [1] 1.02 | Shigella flexneri 1.08 | Vibrio cholerae 1.01 | [2] 0.975 | P. vulgatus RND KO 1.06 | P. vulgatus WT 1.04 | [3] 1.02 | [4] 0.993

CCCCNc1cc(C(=O)O)cc(S(N)(=O)=O)c1Oc1ccccc1 [Bumetanide]
inactive: [1] 0.969 | Shigella flexneri 0.991 | Vibrio cholerae 0.982 | [2] 0.995 | P. vulgatus RND KO 1.01 | P. vulgatus WT 1.01 | [3] 0.996 | [4] 0.991

COc1cc2nc(N3CCN(C(=O)c4ccco4)CC3)nc(N)c2cc1OC [Prazosin hydrochloride]
inactive: [1] 0.993 | Shigella flexneri 0.984 | Vibrio cholerae 1 | [2] 1.01 | P. vulgatus RND KO 1 | P. vulgatus WT 1 | [3] 0.993 | [4] 0.97

CN1CCc2c(c3ccccc3n2Cc2ccccc2)C1 [Mebhydroline 1,5-naphtalenedisulfonate]
inactive: [1] 0.985 | Shigella flexneri 0.96 | Vibrio cholerae 0.922 | [2] 0.702 | P. vulgatus RND KO 0.948 | P. vulgatus WT 0.971 | [3] 0.979 | [4] 0.977

O=C(O)CCc1nc(-c2ccccc2)c(-c2ccccc2)o1 [Oxaprozin]
inactive: [1] 1.02 | Shigella flexneri 1.02 | Vibrio cholerae 1.01 | [2] 0.994 | P. vulgatus RND KO 1 | P. vulgatus WT 1.05 | [3] 1 | [4] 1

Cc1cccc(C)c1NC(=O)C1CCCCN1C (stereo not given) [Mepivacaine hydrochloride]
inactive: [1] 1.01 | Shigella flexneri 1.06 | Vibrio cholerae 1.07 | [2] 1.02 | P. vulgatus RND KO 1.06 | P. vulgatus WT 1.05 | [3] 0.99 | [4] 0.996

CC(Oc1ccccc1)C(=O)N[C@@H]1C(=O)N2[C@@H]1SC(C)(C)[C@@H]2C(=O)O (stereo not given in full) [Phenethicillin potassium salt]
active: [2] 0.898 | P. vulgatus RND KO 0.0155 | P. vulgatus WT 0.00969 | [4] 0.00227
inactive: [1] 1.01 | Shigella flexneri 1.02 | Vibrio cholerae 1 | [3] 1

CCOC(=O)C1=C(C)NC(C)=C(C(=O)OCC)C1c1ccccc1/C=C/C(=O)OC(C)(C)C [Lacidipine]
inactive: [1] 1.01 | Shigella flexneri 1 | Vibrio cholerae 1.02 | [2] 1.02 | P. vulgatus RND KO 1.07 | P. vulgatus WT 1.06 | [3] 1 | [4] 1

C#CCN(C)CCCOc1ccc(Cl)cc1Cl [Clorgyline hydrochloride]
active: Vibrio cholerae 0.862
inactive: [1] 0.966 | Shigella flexneri 0.955 | [2] 0.994 | P. vulgatus RND KO 0.999 | P. vulgatus WT 1.01 | [3] 0.976 | [4] 0.93

Cc1cc(C2CCCCC2)n(O)c(=O)c1 [Ciclopirox ethanolamine]
inactive: [1] 1.01 | Shigella flexneri 0.997 | Vibrio cholerae 0.969 | [2] 0.995 | P. vulgatus RND KO 1.02 | P. vulgatus WT 0.999 | [3] 1.02 | [4] 0.952
